Where “and” joins values, the source holds several entries; their conditions need not be identical. Equal entries are not always repeated. Hit rate of the full screen: of about 3,200 compounds, about 300 (9.4%) showed activity. The sample as a whole holds a higher share of actives than the screen did.
Tested on: A673/TR/shEF
Experiment: cell viability (LOESS-normalised, relative to median of negative controls) (log2 ratio); higher = more viable cells (less compound effect), active = hit call of the paper (over 3 MAD below the median)
Conditions: treatment time: 72 h
In short: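 Viability of A673/TR/shEF Ewing sarcoma cells was determined by CellTiter-Glo luminescence. The cells, at 1,500 per well in 384-well plates, were grown with or without doxycycline from 24 h before compound addition to switch on EWS-FLI1 shRNA knockdown, then exposed for three days to library compounds at two or more concentrations or to DMSO controls. Signals were LOESS-corrected plate by plate, normalised to the negative-control median and log2-transformed.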

[1] = 0.25 µM, library screen: screen1, EWS-FLI1 expression: high (no doxycycline)
[2] = 0.25 µM, library screen: screen1, EWS-FLI1 expression: low (doxycycline-induced shRNA knockdown)
[3] = 2.5 µM, library screen: screen1, EWS-FLI1 expression: high (no doxycycline)
[4] = 2.5 µM, library screen: screen1, EWS-FLI1 expression: low (doxycycline-induced shRNA knockdown)
[5] = 0.25 µM, library screen: screen2, EWS-FLI1 expression: high (no doxycycline)
[6] = 0.25 µM, library screen: screen2, EWS-FLI1 expression: low (doxycycline-induced shRNA knockdown)
[7] = 2.5 µM, library screen: screen2, EWS-FLI1 expression: high (no doxycycline)
[8] = 2.5 µM, library screen: screen2, EWS-FLI1 expression: low (doxycycline-induced shRNA knockdown)
[9] = 0.025 µM, library screen: screen1, EWS-FLI1 expression: high (no doxycycline)
[10] = 0.025 µM, library screen: screen1, EWS-FLI1 expression: low (doxycycline-induced shRNA knockdown)
[11] = 25 µM, library screen: screen1, EWS-FLI1 expression: high (no doxycycline)
[12] = 25 µM, library screen: screen1, EWS-FLI1 expression: low (doxycycline-induced shRNA knockdown)

Measured: cell viability (log2)

Cc1[nH]c2ccccc2c1CN(C)C
inactive: [1] 0.0738 | [2] 0.0842 | [3] 0.116 | [4] 0.138

NC(C(=O)O)c1cc(=O)[nH]o1 (centres undefined)
inactive: [5] 0.0457 | [6] -0.00138 | [7] 0.0296 | [8] 0.048

C=C1C([C@]2(C)C(CC(=O)OC)[C@@](C)(COC(C)=O)OC(=O)C[C@@H]2OC(C)=O)[C@@H](OC=O)[C@H](OC(=O)C(OC(C)=O)C(C)CC)[C@@]2(C)[C@H](c3ccoc3)CC(=O)C12O (some centres undefined)
inactive: [1] 0.0373 | [2] -0.0517 | [3] 0.0516 | [4] -0.0237

C/C(O)=C(\C#N)C(=O)Nc1cc(Br)ccc1Br
active: [3] -0.396 | [11] -0.451
inactive: [9] 0.198 | [10] -0.0693 | [1] 0.124 | [2] -0.0251 | [5] 0.133 | [6] 0.0965 | [4] -0.0427 | [7] 0.0403 | [8] 0.0594 | [12] -0.00927

COc1cc2ccc(=O)oc2c2ccoc12
inactive: [1] 0.222 | [2] 0.132 | [3] 0.248 | [4] 0.164

CCN(CC)C(=O)NC1C=C2c3cccc4[nH]cc(c34)CC2N(C)C1 (centres undefined)
inactive: [5] 0.194 | [6] 0.105 | [7] 0.116 | [8] 0.101

O=[N+]([O-])c1ccc(O[C@@H]2O[C@H](CO)[C@@H](O)[C@H](O)[C@H]2F)c([N+](=O)[O-])c1
inactive: [5] 0.132 | [6] 0.00815 | [7] 0.0628 | [8] 0.111

COc1c2c(cc3c1OCO3)[C@]13C=C[C@H](OC)C[C@H]1N(C2)CC3O (some centres undefined)
inactive: [1] 0.0348 | [2] 0.0745 | [3] 0.0133 | [4] 0.0521

COP(=S)(OC)SCn1nnc2ccccc2c1=O
inactive: 0.103 µM, library screen: screen3, EWS-FLI1 expression: high (no doxycycline) -0.0814 | 0.103 µM, library screen: screen3, EWS-FLI1 expression: low (doxycycline-induced shRNA knockdown) 0.0283 | [1] -0.0615 | [2] 0.0291 | 0.308 µM, library screen: screen3, EWS-FLI1 expression: high (no doxycycline) -0.0468 | 0.308 µM, library screen: screen3, EWS-FLI1 expression: low (doxycycline-induced shRNA knockdown) 0.0348 | 0.926 µM, library screen: screen3, EWS-FLI1 expression: high (no doxycycline) -0.0952 | 0.926 µM, library screen: screen3, EWS-FLI1 expression: low (doxycycline-induced shRNA knockdown) 0.162 | [3] 0.00869 | [4] 0.101 | 2.8 µM, library screen: screen3, EWS-FLI1 expression: high (no doxycycline) -0.136 | 2.8 µM, library screen: screen3, EWS-FLI1 expression: low (doxycycline-induced shRNA knockdown) 0.125 | 8.3 µM, library screen: screen3, EWS-FLI1 expression: low (doxycycline-induced shRNA knockdown) 0.196 | 25 µM, library screen: screen3, EWS-FLI1 expression: low (doxycycline-induced shRNA knockdown) 0.00265
active: 8.3 µM, library screen: screen3, EWS-FLI1 expression: high (no doxycycline) -0.267 | 25 µM, library screen: screen3, EWS-FLI1 expression: high (no doxycycline) -0.422

CNC(=O)CSP(=S)(OC)OC
inactive: [1] 0.102 | [2] 0.0684 | [3] 0.15 | [4] 0.0982

CCCN1CCc2cccc3c2[C@H]1Cc1ccc(O)c(O)c1-3
inactive: [5] 0.161 | [6] 0.0862 | [7] 0.178 | [8] 0.107

CC(C)=CCOc1c2occc2cc2ccc(=O)oc12
inactive: [1] 0.059 | [2] 0.0156 | [3] 0.0916 | [4] -0.0403

Clc1ccc(C(c2ccc(Cl)cc2)C(Cl)(Cl)Cl)cc1
inactive: [1] 0.0479 | [2] 0.0234 | [3] 0.0726 | [4] 0.147

CN(C)C(=S)SSC(=S)N(C)C
active: [1] -2.91 | [2] -2.1 | [3] -2.99 | [4] -2.02

C[C@]12CC[C@@H](O)C[C@@H]1CC[C@@H]1[C@@H]2CC[C@]2(C)[C@@H](O)CC[C@@H]12
inactive: [5] 0.0177 | [6] 0.137 | [7] 0.141 | [8] 0.0662

COS(C)(=O)=O
inactive: [1] 0.0621 | [2] 0.0487 | [3] 0.0611 | [4] -0.0183

O=P(O)(O)Cc1ccccc1
active: [3] -0.281 | [4] -0.453 | [11] -0.356 | [12] -1.06
inactive: [9] 0.115 | [10] -0.0367 | [1] 0.209 | [2] -0.089

CC12CCC3C(CC=C4CC(OS(=O)(=O)O)CCC43C)C1CCC2=O (centres undefined)
inactive: [5] 0.0737 | [6] -0.00205 | [7] 0.0312 | [8] 0.0129

CC[C@@]1(O)C[C@H](O[C@H]2C[C@H](N(C)C)[C@H](O)[C@H](C)O2)c2c(cc3c(c2O)C(=O)c2c(O)cccc2C3=O)[C@H]1C(=O)OC
inactive: [1] 0.0584 and -0.0862 | [2] -0.00295 and 0.0558
active: [3] -1.99 and -0.594 | [4] -0.405 and -0.193

CC[C@@]1(O)C[C@H](OC2C[C@@H](N(C)C)C(O)C(C)O2)c2c(cc3c(c2O)C(=O)c2c(O)ccc(O)c2C3=O)[C@H]1C(=O)OC (some centres undefined)
active: [3] -0.221
inactive: [1] 0.0817 | [2] 0.158 | [4] 0.00788

CCC1(O)CC(OC2CC(N(C)C)C(O)C(C)O2)c2c(cc3c(c2O)C(=O)c2c(O)cccc2C3=O)C1C(=O)OC (centres undefined)
active: [7] -0.409 | [8] -0.0756 | 25 µM, library screen: screen2, EWS-FLI1 expression: high (no doxycycline) -4.23 | 25 µM, library screen: screen2, EWS-FLI1 expression: low (doxycycline-induced shRNA knockdown) -3.71
inactive: 0.025 µM, library screen: screen2, EWS-FLI1 expression: high (no doxycycline) -0.0129 | 0.025 µM, library screen: screen2, EWS-FLI1 expression: low (doxycycline-induced shRNA knockdown) 0.0193 | [5] 0.135 | [6] -0.0369

Cc1o[nH]c(=O)c1CC(N)C(=O)O (centres undefined)
inactive: [5] 0.115 | [6] 0.0119 | [7] 0.0854 | [8] 0.0272

COc1ccc2c3c1O[C@H]1C(=O)CC[C@@]4(O)C(C2)N(CC2CC2)CCC314 (some centres undefined)
inactive: [5] 0.143 | [6] 0.0949 | [7] -0.028 | [8] 0.00345

C[C@]12CCC3C(CC[C@H]4C[C@@H](Cl)CC[C@]34C)C1CCC2=O (some centres undefined)
inactive: [1] 0.0861 | [2] 0.0822 | [3] 0.109 | [4] 0.0908

CC1CC(Cl)CCC1C(=O)OC(C)(C)C (centres undefined)
inactive: [1] -0.0203 | [2] 0.0889 | [3] 0.151 | [4] 0.103

Cn1c(=O)c2c(ncn2CCCl)n(C)c1=O
inactive: [1] 0.086 | [2] -0.0151 | [3] -0.000593 | [4] 0.00538

CC(=O)O[C@H]1C[C@@H](OC(C)=O)C(C)(C)C2C[C@@H](OC(C)=O)[C@]3(C)C(CC[C@@]4(C)[C@H](c5ccoc5)C[C@H]5O[C@]543)[C@]21C (some centres undefined)
inactive: [1] 0.134 | [2] 0.0408 | [3] 0.129 | [4] 0.147

C[C@@H]1O[C@H](C[N+](C)(C)C)C[C@H]1O
inactive: [5] 0.143 | [6] 0.0741 | [7] 0.116 | [8] -0.0161

CCCN(CCC)C1CCc2cccc(O)c2C1 (centres undefined)
inactive: [5] 0.114 | [6] 0.0781 | [7] 0.143 | [8] 0.0595

CC(C)c1ccc2c(c1O)CCC1C3=C(CCC21C)C(=O)OC3 (centres undefined)
inactive: [1] 0.0257 | [2] 0.104 | [3] 0.151 | [4] 0.343

CC(C)[C@]12O[C@H]1[C@@H]1O[C@@]13[C@@]1(C)CCC4=C(COC4=O)[C@@H]1C[C@@H]1O[C@@]13C2=O
active: [1] -2.66 | [2] -3.01 | [3] -3.24 | [4] -2.91

O=C1C(Cl)=C(Cl)C(=O)C(Cl)=C1Cl
inactive: [1] 0.0885 | [2] 0.0373 | [3] 0.114 | [4] 0.156

ClC1C(Cl)C(Cl)C(Cl)C(Cl)C1Cl (centres undefined)
inactive: [1] 0.118 | [2] 0.0584 | [3] 0.159 | [4] -0.0362

C[N+]1(C)C2CC(OC(=O)[C@H](CO)c3ccccc3)CC1C1OC12 (some centres undefined)
inactive: [5] 0.208 | [6] 0.126 | [7] 0.131 | [8] 0.157

CCNC(=O)[C@H]1O[C@@H](n2cnc3c(N)ncnc32)[C@H](O)[C@@H]1O
inactive: [5] 0.186 | [6] 0.0998 | [7] 0.0806 | [8] 0.122

COc1cccc2c1cc([N+](=O)[O-])c1c(C(=O)O)cc3c(c12)OCO3
inactive: [1] 0.0105 | [2] 0.00257 | [4] -0.0027
active: [3] -0.209

COc1c2c(cc3c1OCO3)CCN(C)C2
inactive: [1] 0.00337 | [2] -0.0221 | [3] 0.133 | [4] 0.0446

CC(N)Cc1c[nH]c2ccccc12 (centres undefined)
inactive: [5] 0.229 | [6] 0.175 | [7] 0.0609 | [8] 0.105

CCn1cnc2c(Nc3cccc(Cl)c3)nc(N[C@@H]3CCCC[C@@H]3N)nc21
active: [7] -0.199
inactive: [5] 0.222 | [6] 0.14 | [8] -0.0222

C[C@H]1C[C@@H](O)[C@]2(O)[C@@]13CC(=O)OC[C@@]2(C)[C@](C)(O)C(=O)C3
inactive: [1] 0.0914 | [2] -0.0111 | [3] 0.0806 | [4] 0.024

CN[C@@H]1C[C@H]2O[C@@](C)([C@@H]1OC)n1c3ccccc3c3c4c(c5c6ccccc6n2c5c31)C(=O)NC4
active: [9] -2.08 | [10] -1.86 | [1] -3.68 | [2] -3.78 | [3] -4.25 | [4] -4.31 | [11] -4.11 | [12] -4.31

CC(=O)O[C@H]1C[C@@H](OC(C)=O)C(C)(C)C2C[C@@H](OC(C)=O)[C@]3(C)C(CC[C@@]4(C)[C@H](c5ccoc5)C(=O)[C@H]5O[C@]543)[C@]21C (some centres undefined)
inactive: [1] 0.0663 | [2] 0.135 | [3] 0.0399 | [4] 0.171

c1ccc2c(c1)cc1ccc3cccc4ccc2c1c34
inactive: [1] 0.0949 | [2] 0.14 | [3] 0.11 | [4] 0.179

Reference: the supplement of paper PMC6089552
